Assay results: PubChem BioAssay (NCI)
About 79,000 compounds went through this panel and 15% of them were active in at least one assay; those are over-represented in the sample as a whole. Cut-off read from the data, not from the text of the source: active = growth inhibition above about 70%; inactive = the rest. *1 amine or outer side, *2 acyl side, *3 side chain or, on linkers, in order; H or OH if unused. Where a SMILES comes first, the peptide text is derived from it. Bridges are numbered along the chain shown (N, C = ends). Roman numbers before positions name the chains, in order. [ ]: non-standard residue; d: D form. Actinocin(9to1) = Cc1c2oc3c(C)ccc(C(=O)[*:1])c3nc-2c(C(=O)[*:2])c(N)c1=O; NMeT = CN[CH](C(=O)O)[CH](C)O; Sar = CNCC(=O)O

How the values were obtained:
[1] = NCI Yeast Anticancer Drug Screen. Data for the rad50 strain (AID 155);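 note: 0% = growth of vehicle-only cultures of the same strain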; details: S. cerevisiae rad50 strain growth inhibition; at 50.0 µM; hits give high values
Outline: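 Compounds were tested on a yeast strain with an engineered DNA damage repair alteration; the reported value is growth inhibition normalised to vehicle treatment.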

[2] = NCI Yeast Anticancer Drug Screen. Data for the mec2-1 strain (AID 157); details: S. cerevisiae mec2-1 strain, at 50.0 µM, hits give high values
Outline: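 Vehicle-treated cultures served as reference for growth inhibition of compound-exposed mec2-1 yeast.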

[3] = NCI Yeast Anticancer Drug Screen. Data for the sgs1 mgt1 strain (AID 161);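 note: 0% = growth of cultures given vehicle only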; details: S. cerevisiae sgs1 mgt1 strain, at 50.0 µM, hits give high values
Outline: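 Genetically altered yeast, compound exposure, growth inhibition relative to vehicle.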

[4] = NCI Yeast Anticancer Drug Screen. Data for the cln2 rad14 strain (AID 165);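 note: 0% = growth equal to vehicle treated cultures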; details: S. cerevisiae cln2 rad14 strain, at 50.0 µM, hits give high values
Outline: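 Each compound was tested on cln2 rad14 yeast. Inhibition of growth was calculated against vehicle-exposed controls.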

[5] = NCI Yeast Anticancer Drug Screen. Data for the bub3 strain (AID 167); details: S. cerevisiae bub3 mutant strain, at 50.0 µM, hits give high values
Outline: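 Growth of a checkpoint-deficient yeast mutant is measured after compound exposure. Values represent inhibition relative to vehicle.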

[6] = NCI Yeast Anticancer Drug Screen. Data for the mlh1 rad18 strain (AID 175); details: S. cerevisiae mlh1 rad18 strain growth inhibition; at 50.0 µM; hits give high values
Outline: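 Vehicle-treated cultures served as the reference for growth inhibition in a yeast strain carrying DNA damage repair alterations exposed to each compound.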

Measured: growth inhibition

Cc1[nH]c2c(C)ccc(C)c2c1CC(=O)O
inactive: [1] 29.7% | [2] -15.1% | [3] -40.8% | [4] 17.1% | [5] -24.1% | [6] 10.2%

O=C(NC1CCC(CC2CCCCC2)CC1)c1ccccc1 (stereo not given)
inactive: [1] -14.7% | [2] 0.7% | [3] -7.65% | [4] 21.2% | [5] 10.8% | [6] 19.2%

CC1(C)CC(OP(=O)(c2ccccc2)c2ccccc2)CC(C)(C)N1O
inactive: [1] 5.25% | [2] 12.8% | [3] -6.3% | [4] 3.1% | [5] 13.3% | [6] 11.2%

CN1[C@@H]2C[C@@H](OC(=O)[C@H](CO)c3ccccc3)C[C@H]1[C@@H]1O[C@@H]12
inactive: [1] -1.3% | [2] 2.4% | [3] -33.7% | [4] -20.4% | [5] -10.3% | [6] 5.6%

O=C(/C=N/O)Nc1ccccc1I
inactive: [1] 3.95% | [2] -9.95% | [3] 20.4% | [4] 16.6% | [5] 18.1% | [6] -3.5%

CC(C)(CO)CN1CCCC1
inactive: [1] 10.3% | [2] -25.9% | [3] -4.05% | [4] 1.3% | [5] 3% | [6] 0.8%

NCCCNCCCCN1CCOC1=O
inactive: [1] 2.8% | [2] 1.65% | [3] -3.1% | [4] -6.6% | [5] -11.3% | [6] -17.9%

Cc1cccc(N(CCOS(C)(=O)=O)CCOS(C)(=O)=O)c1
inactive: [1] -8.6% | [2] -2.2% | [3] 14% | [4] -47.4% | [5] -5.2% | [6] -10.9%

CCC(CO)Nc1nc2c(c(=O)n(C)c(=O)n2C)n1CCO (stereo not given)
inactive: [1] -21.9% | [2] -1.9% | [3] 1% | [4] 8.15% | [5] -14.7% | [6] -4.75%

O=C(/C=C/c1ccc(Cl)c(Cl)c1)c1ccc2ccccc2c1
inactive: [1] 28.2% | [2] 1.95% | [3] -3.7% | [4] -8.6% | [5] 11.2% | [6] 20.2%

CCOC(=O)C1(C(=O)OCC)C2C=CC(C2)C1C(=O)OC (stereo not given)
inactive: [1] -0.65% | [2] -2.4% | [3] 15.8% | [4] -60.3% | [5] 8.45% | [6] 8.3%

CSc1nc(NC2OC(CO)C(O)C(O)C2O)cc(=O)[nH]1 (stereo not given)
inactive: [1] 3.5% | [2] 4.2% | [3] 2.85% | [4] -9.8% | [5] 7.5% | [6] -2.9%

CN1C(=S)C2=C(c3ccccc3)N(C)C(=S)C2=C1c1ccccc1
inactive: [1] 6% | [2] -6.15% | [3] 10.5% | [4] 28.9% | [5] -2.3% | [6] 26.1%

CNC(=O)c1ccc[n+](CC(=O)NCc2ccccc2)c1
inactive: [1] -1.8% | [2] -11.3% | [3] -15.8% | [4] -2.25% | [5] -1.5% | [6] -15.6%

COc1ncnc2ncn(C)c12
inactive: [1] 4.9% | [2] 18% | [3] -1.25% | [4] -12.9% | [5] 6.95% | [6] 0.2%

C(=C\c1cccs1)/c1csnn1
inactive: [1] 0.7% | [2] 15.7% | [3] 3.45% | [4] 12.8% | [5] -1.75% | [6] -7.55%

N#Cc1c(-c2ccc(Cl)cc2)c(C#N)c(=O)n(NS(=O)(=O)c2ccccc2)c1O
inactive: [1] 17.5% | [2] 46.9% | [3] 41.7% | [4] 48% | [5] 47% | [6] 50.2%

CCOC(=O)C(C)(C)O
inactive: [1] 18.8% | [2] 14% | [3] 1.05% | [4] -35.9% | [5] 9.05% | [6] 19.2%

COc1ccccc1N=Nc1c(O)n(-c2ccccc2C)c(=S)n(-c2ccccc2OC)c1=O
inactive: [1] 38.4% | [2] -9.7% | [3] 19.1% | [4] -12.8% | [5] -3.95% | [6] 3.2%

C=CC1CCC[N+]1(CC(=O)OCC)Cc1ccccc1 (stereo not given)
inactive: [1] -15.2% | [2] -13.9% | [3] -25.2% | [4] 3.7% | [5] -2.15% | [6] -10.8%

CCN1CCCC(SC(=O)C(O)(c2ccccc2)c2ccccc2)C1 (stereo not given)
inactive: [1] -16.6% | [2] -5.75% | [3] -22.1% | [4] -15.2% | [5] -4.15% | [6] 0.15%

[N-]=[N+]=Nc1ccccc1C(=O)NC(=O)Nc1ccccc1
inactive: [1] -14.1% | [2] 1.95% | [3] 5.5% | [4] -19.2% | [5] 2.45% | [6] -2.1%

O=C(NCc1ccccc1)NCc1ccccc1
inactive: [1] -25.5% | [2] -0.65% | [3] -2.5% | [4] -13.8% | [5] -18.4% | [6] -4.5%

CCOC(=O)c1nn2c(nc1=O)sc1ccc3ccccc3c12
inactive: [1] -22% | [2] -5.7% | [3] 7.8% | [4] 32.1% | [5] 25% | [6] 2.05%

C[Si](C)(C)c1ccc(C(=O)O)cc1
inactive: [1] 7.3% | [2] 12.6% | [3] -3.35% | [4] 3.2% | [5] -18.3% | [6] 10.2%

NC(=O)NC12CC3CC(CC(F)(C3)C1)C2
inactive: [1] -19.6% | [2] -29.1% | [3] -29.7% | [4] -0.95% | [5] -47.5% | [6] -9.85%

Cn1c(=O)c(CC(O)C(Cl)(Cl)Cl)nc2ccccc21 (stereo not given)
inactive: [1] 20.6% | [2] 23.6% | [3] 3.4% | [4] 3.75% | [5] 18.9% | [6] 31.7%

CCOC(=O)C(CCCOC1CCCCO1)(C(=O)OCC)c1ccccc1 (stereo not given)
inactive: [1] 21.4% | [2] -0.1% | [3] -15.2% | [4] 14.4% | [5] 8.8% | [6] -5%

Cc1cc(C)c(C(=O)c2ccccc2C(=O)O)c(C)c1
inactive: [1] 0.05% | [2] 11.1% | [3] 3.05% | [4] -89% | [5] 24.5% | [6] -12%

COC(=O)C(NC(=O)COc1ccccc1[N+](=O)[O-])C(=O)OC
inactive: [1] -15.2% | [2] -1.3% | [3] 0% | [4] 3% | [5] -12.6% | [6] -12.3%

COC1OC(=O)c2ccccc21 (stereo not given)
inactive: [1] 12.2% | [2] -16.2% | [3] -2.1% | [4] -0.7% | [5] -2.45% | [6] 12.8%

C=CCOCn1ccc(=O)[nH]c1=O
inactive: [1] 4.35% | [2] -3.05% | [3] 5.85% | [4] 3% | [5] 3.2% | [6] -3.05%

O=C(Oc1ccc([N+](=O)[O-])cc1)C(CSC(c1ccccc1)(c1ccccc1)c1ccccc1)N1C(=O)c2ccccc2C1=O (stereo not given)
inactive: [1] 61.8% | [2] 46.7% | [3] 44.5% | [4] 58.7% | [5] 31.9% | [6] 52.8%

C1CCSCCCCCSCCCCCSCCCCCSCC1
inactive: [1] 25.2% | [2] -7.55% | [3] -4.2% | [4] -3.15% | [5] 4.35% | [6] -8.7%

O=C1C2=Cc3ccccc3OC2(O)Oc2ccc(O)cc21 (stereo not given)
inactive: [1] 8.5% | [2] 6.75% | [3] -6.05% | [4] -2% | [5] -38.6% | [6] -33.5%

CCCCNC(=S)N(CCCC)CCCC
inactive: [1] 21.8% | [2] 18.2% | [3] 10.3% | [4] -16.2% | [5] 30.9% | [6] 13.1%

Cc1ccc(N2P(N(C)C)N(c3ccc(C)cc3)P2(=O)N(C)C)cc1 (stereo not given)
inactive: [1] 12.4% | [2] 22.4% | [3] 9.45% | [4] -5.6% | [5] 3.6% | [6] 6.4%

Cc1c2oc3c(C)ccc(C(=O)NC4C(=O)NC(C(C)C)C(=O)N5CCCC5C(=O)N(C)CC(=O)N(C)C(C(C)O)C(=O)OC4C)c3nc-2c(C(=O)NC2C(=O)NC(C(C)C)C(=O)N3CCCC3C(=O)N(C)CC(=O)N(C)C(C(C)O)C(=O)OC2C)c(N)c1=O (stereo not given) (I: TVP[Sar][NMeT] / II: TVP[Sar][NMeT]; ester I:1-I:C, II:1-II:C; linker I:N-II:N via Actinocin(9to1); configuration not given here)
inactive: [1] 19.4% | [2] -21% | [3] -3.3% | [4] 31.3% | [5] -5.3% | [6] -52.5%

Oc1cccc(CCc2ccccn2)c1
inactive: [1] -2.45% | [2] 0.85% | [3] -11.3% | [4] -24.3% | [5] -3.85% | [6] -4.05%

CN1C(=O)C2CC(=O)N(Cc3ccccc3)C(=O)C2C1=O (stereo not given)
inactive: [1] 0.5% | [2] -16.1% | [3] -1.05% | [4] 9.3% | [5] -5.4% | [6] -1.35%
